Legend:
[1] = molecular target: T1, Aspartate--tRNA(Asp/Asn) ligase (Mycobacterium tuberculosis (strain ATCC 25618 / H37Rv)) (UniProt P9WFW3); experiment: Assay for Asp RNA synthetase-1 from Mycobacterium tuberculosis; type: functional; parameters: scale not given: direction of the effect not stated beside the values; settings: 30 µM; note: in the data most compounds retested in dose-response had high values
T1 sequence (whole entry): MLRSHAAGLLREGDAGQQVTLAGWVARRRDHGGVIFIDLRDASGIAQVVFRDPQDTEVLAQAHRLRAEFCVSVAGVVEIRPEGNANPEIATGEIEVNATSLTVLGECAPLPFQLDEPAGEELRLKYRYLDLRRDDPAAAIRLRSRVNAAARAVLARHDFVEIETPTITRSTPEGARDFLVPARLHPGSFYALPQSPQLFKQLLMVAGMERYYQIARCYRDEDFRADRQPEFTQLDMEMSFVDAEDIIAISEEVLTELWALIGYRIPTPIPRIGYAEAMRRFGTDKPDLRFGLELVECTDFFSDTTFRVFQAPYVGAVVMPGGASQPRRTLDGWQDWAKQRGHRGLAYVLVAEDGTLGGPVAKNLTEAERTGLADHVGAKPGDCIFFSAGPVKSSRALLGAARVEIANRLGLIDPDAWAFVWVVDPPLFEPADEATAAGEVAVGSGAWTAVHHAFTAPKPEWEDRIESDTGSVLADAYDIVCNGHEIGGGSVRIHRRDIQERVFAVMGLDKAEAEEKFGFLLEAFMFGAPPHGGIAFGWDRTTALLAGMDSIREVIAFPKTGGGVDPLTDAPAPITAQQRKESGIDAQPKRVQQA

[2] = molecular target: Shiga toxin 2 (Escherichia coli O157:H7) (UniProt P09385+P09386); experiment: E. coli 0.157:H7 Shiga Toxin SOP - stx2 screening assay; type: functional; parameters: scale not given: direction of the effect not stated beside the values; settings: 30 µM

Compound	Percent Effect [1]	Percent Effect [2]
Cc1ncc2c(n1)CCN(C(=O)Cc1c(C)noc1C)C2	-2.87%	-13.9%
O=C(NCCNc1cnccn1)N1CCN(Cc2cccnc2)CC1	-4.35%	-68.8%
COc1ccc(Br)c(C(=O)N2CCC(c3n[nH]c(C4CC4)n3)CC2)c1	0.422%	-39.5%
CN(Cc1ccccn1)C1CC2(CCN(Cc3cccnc3)CC2)C1	-2.75%	-14.8%
Cc1noc(C)c1CN1CCN(CC2CC2)c2ncccc2C1	2.1%	0.649%
CNC(=O)Nc1cc(-c2ccc(Br)cc2)nn1CCO	-3.53%	7.53%
COC(=O)CCC(=O)N1CCc2[nH]nc(-c3ccc(F)c(F)c3)c2C1	5.15%	-11.9%
Cc1nc(CN(C)C2CCN(CC3CCCCC3)C2)no1 (centres undefined)	-2.62%	-9.5%
CN(C)CCN(Cc1cccc(C(F)(F)F)c1)C(=O)c1cc[nH]n1	0.947%	-18.8%
O=C(NCCOc1ccc(F)c(F)c1)NCc1ccncc1	-0.948%	-4.38%
Cn1cc(CN2CCCN(C(=O)c3ccc4c(c3)COC4)CC2)cn1	-0.281%	30.1%
Cn1nc(C#N)c2c1CN(C(=O)c1cccnc1)CCC2	7.3%	-7.73%
CC(C)c1nnc(NC(=O)NCc2ccnc(N(C)C)c2)s1	-3.25%	-21.8%
Cc1ccc(N2CCCC(NCc3ccsc3)C2)nn1 (centres undefined)	4.57%	10.6%
CC(C)NC(=O)c1n[nH]c(-n2cnnc2)n1	-4.62%	-0.0919%
Cc1cc(NCc2cc3n(n2)CCCN(S(C)(=O)=O)C3)ncn1	-7.29%	25.2%
CN(C)C(C(=O)N1CCC(N2CCSCC2)CC1)c1ccccc1F (centres undefined)	-8.47%	-3.63%

Reference: ChEMBL document CHEMBL3988442, “University of Dundee, Small-Polar-MMV Screening Library” (2021)
